For part of these data: Potency and affinity values are given separately.
Assays:
Set-up in all cases: scale not given: direction of the effect not stated beside the values
[1] = target: Protein translocase subunit SecA (Escherichia coli (strain K12)) (UniProt P10408); assay: Assay to Identify E. coli SecA ATPase Inhibitors; type: functional; conditions: 30 µM
[2] = target: T1, Ubiquitin-activating enzyme e1, putative (Leishmania donovani (strain BPK282A1)) (UniProt E9BSI1); assay: Leishmania donovani Ubiquitin Activating Enzyme (LdE1); type: functional; conditions: 30 µM
T1 sequence (whole entry): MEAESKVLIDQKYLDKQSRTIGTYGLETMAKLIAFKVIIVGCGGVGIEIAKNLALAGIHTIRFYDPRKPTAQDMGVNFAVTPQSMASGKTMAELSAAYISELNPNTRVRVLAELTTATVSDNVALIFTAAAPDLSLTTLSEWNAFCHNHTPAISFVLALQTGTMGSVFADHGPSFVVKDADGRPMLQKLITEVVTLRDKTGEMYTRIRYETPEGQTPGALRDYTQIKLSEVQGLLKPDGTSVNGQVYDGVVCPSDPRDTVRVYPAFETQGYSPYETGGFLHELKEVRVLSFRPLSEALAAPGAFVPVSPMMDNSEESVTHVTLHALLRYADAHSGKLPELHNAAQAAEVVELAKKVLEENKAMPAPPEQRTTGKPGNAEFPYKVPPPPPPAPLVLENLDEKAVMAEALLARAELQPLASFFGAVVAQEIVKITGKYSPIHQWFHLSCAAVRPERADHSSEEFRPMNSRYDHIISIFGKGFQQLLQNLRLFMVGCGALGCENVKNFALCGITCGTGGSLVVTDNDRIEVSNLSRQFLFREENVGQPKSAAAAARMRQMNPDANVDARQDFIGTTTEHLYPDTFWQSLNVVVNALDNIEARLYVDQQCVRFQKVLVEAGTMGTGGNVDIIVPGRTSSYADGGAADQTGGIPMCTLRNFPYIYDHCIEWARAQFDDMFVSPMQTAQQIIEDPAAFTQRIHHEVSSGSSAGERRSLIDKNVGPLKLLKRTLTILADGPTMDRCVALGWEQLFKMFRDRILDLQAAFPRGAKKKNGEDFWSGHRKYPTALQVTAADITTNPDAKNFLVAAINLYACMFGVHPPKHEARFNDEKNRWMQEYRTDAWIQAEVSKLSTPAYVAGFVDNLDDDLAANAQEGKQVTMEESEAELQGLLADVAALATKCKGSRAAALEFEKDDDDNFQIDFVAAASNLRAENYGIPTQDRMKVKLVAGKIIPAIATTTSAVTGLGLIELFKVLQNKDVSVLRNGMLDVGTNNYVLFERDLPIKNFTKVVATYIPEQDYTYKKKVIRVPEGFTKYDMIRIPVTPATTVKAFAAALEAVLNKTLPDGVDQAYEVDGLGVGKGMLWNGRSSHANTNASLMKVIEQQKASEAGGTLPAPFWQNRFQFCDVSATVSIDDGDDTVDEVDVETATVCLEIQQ

[3] = target: AMP-activated protein kinase, AMPK (Homo sapiens) (UniProt P54646+O43741+P54619+Q9UGJ0+Q9Y478+Q13131+Q9UGI9); assay: AMP-dependent Kinase enzyme assay. An in vitro enzyme assay that detects ADP turnover that is directly proportional to AMPK activity. This uses naive AMPK that is activated during the assay with MK-8722; type: functional; conditions: 30 µM
[4] = target: Sialic acid-binding Ig-like lectin 9 (Homo sapiens) (UniProt Q9Y336); assay: Hs-Siglec9 ALPHAscreen SOP 20170721; conditions: 10 µM
Sequence of Sialic acid-binding Ig-like lectin 9 (Homo sapiens) (Q9Y336 whole entry): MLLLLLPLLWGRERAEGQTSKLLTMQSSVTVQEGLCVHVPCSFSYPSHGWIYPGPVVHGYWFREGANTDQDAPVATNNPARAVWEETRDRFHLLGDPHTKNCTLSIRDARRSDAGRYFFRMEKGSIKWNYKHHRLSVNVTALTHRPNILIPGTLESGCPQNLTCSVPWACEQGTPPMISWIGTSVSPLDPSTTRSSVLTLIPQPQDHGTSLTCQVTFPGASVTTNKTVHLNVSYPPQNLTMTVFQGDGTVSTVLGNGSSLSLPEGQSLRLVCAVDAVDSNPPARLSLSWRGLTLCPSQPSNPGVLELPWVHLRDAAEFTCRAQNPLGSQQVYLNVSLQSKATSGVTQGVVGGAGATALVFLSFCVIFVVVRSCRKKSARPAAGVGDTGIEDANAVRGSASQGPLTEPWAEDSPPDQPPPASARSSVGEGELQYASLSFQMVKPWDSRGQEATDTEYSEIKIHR

Trypanosoma cruzi = assay: Trypanosoma cruzi phosphomannomutase and mannose-1-phosphate guanylyltransferase assay; type: functional; conditions: 10 µM
[5] = target: T2, Arginase-2, mitochondrial (Homo sapiens) (UniProt P78540); assay: in vitro enzyme assay to detect the production of urea directly proportional to the activity of Arginase II; type: functional; conditions: 33.3 µM; note: in the data most compounds retested in dose-response had high values
T2 sequence (whole entry): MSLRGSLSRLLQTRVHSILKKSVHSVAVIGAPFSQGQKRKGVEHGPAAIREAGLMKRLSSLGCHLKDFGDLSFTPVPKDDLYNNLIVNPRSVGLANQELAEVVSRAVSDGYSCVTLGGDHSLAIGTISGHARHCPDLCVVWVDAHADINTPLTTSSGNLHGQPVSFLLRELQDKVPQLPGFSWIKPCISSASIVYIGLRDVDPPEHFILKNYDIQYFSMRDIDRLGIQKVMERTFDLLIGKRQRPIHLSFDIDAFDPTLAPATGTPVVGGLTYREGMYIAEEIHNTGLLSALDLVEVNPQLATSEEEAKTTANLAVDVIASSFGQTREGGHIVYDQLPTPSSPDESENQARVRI

[6] = target: T3, Proteasome subunit beta (Trypanosoma cruzi) (UniProt O96673); assay: Trypanosoma cruzi proteasome chymotrypsin-like activity (TcProtChymo) assay.; note: in the data most compounds retested in dose-response had high values; type: functional; conditions: 9.37 µM
T3 sequence (whole entry): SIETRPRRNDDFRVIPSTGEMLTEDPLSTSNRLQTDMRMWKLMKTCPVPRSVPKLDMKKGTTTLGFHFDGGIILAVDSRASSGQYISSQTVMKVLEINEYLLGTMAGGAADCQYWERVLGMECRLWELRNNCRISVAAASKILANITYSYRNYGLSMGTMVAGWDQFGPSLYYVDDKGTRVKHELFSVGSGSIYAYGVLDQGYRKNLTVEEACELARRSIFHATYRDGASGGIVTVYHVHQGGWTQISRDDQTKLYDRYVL

Homo sapiens = species: Homo sapiens; assay: To identify inhibition of the IFN signalling (Jak-Stat) pathway via expression of an eGFP reporter gene under the control of an IFN-stimulated response element (ISRE) containing MxA promoter.; type: functional; conditions: 30 µM
[7] = target: T4, Tyrosyl-tRNA synthetase, putative (Trypanosoma cruzi (strain CL Brener)) (UniProt Q4DSP6); assay: Trypanosoma cruzi tyrosyl tRNA synthetase (TcYRS) _High Tyrosine SOP; type: functional; conditions: 30 µM; note: in the data most compounds retested in dose-response had high values
T4 sequence (whole entry): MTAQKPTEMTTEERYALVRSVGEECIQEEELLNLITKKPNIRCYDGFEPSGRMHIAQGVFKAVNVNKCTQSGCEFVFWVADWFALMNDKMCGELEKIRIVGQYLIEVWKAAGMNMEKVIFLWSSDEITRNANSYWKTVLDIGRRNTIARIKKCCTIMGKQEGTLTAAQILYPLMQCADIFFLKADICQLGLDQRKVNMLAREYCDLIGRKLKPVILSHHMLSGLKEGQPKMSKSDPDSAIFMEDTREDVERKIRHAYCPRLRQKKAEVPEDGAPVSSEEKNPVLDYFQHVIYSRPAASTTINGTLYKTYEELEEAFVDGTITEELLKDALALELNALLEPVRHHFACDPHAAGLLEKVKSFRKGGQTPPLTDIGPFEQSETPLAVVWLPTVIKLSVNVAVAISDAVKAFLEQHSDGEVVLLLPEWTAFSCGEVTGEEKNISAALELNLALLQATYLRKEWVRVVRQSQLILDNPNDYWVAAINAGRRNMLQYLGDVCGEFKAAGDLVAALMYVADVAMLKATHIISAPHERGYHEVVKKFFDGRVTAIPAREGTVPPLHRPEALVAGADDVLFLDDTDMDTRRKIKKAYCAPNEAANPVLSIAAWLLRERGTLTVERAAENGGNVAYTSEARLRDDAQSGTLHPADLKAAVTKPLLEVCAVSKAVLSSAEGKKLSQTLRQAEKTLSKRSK

[8] = target: T4, Tyrosyl-tRNA synthetase, putative (Trypanosoma cruzi (strain CL Brener)); assay: Trypanosoma cruzi tyrosyl tRNA synthetase (TcYRS) SOP; type: functional; conditions: 30 µM
[9] = target: Chromo domain-containing protein 1 (Saccharomyces cerevisiae (strain ATCC 204508 / S288c) (Baker's yeast)) (UniProt P32657); assay: ScCHD-1 Enzyme Inhibition Assay; type: functional; conditions: 30 µM; note: in the data most compounds retested in dose-response had high values
Sequence of Chromo domain-containing protein 1 (Saccharomyces cerevisiae (strain ATCC 204508 / S288c) (Baker's yeast)) (P32657 whole entry, the tested form may be a part): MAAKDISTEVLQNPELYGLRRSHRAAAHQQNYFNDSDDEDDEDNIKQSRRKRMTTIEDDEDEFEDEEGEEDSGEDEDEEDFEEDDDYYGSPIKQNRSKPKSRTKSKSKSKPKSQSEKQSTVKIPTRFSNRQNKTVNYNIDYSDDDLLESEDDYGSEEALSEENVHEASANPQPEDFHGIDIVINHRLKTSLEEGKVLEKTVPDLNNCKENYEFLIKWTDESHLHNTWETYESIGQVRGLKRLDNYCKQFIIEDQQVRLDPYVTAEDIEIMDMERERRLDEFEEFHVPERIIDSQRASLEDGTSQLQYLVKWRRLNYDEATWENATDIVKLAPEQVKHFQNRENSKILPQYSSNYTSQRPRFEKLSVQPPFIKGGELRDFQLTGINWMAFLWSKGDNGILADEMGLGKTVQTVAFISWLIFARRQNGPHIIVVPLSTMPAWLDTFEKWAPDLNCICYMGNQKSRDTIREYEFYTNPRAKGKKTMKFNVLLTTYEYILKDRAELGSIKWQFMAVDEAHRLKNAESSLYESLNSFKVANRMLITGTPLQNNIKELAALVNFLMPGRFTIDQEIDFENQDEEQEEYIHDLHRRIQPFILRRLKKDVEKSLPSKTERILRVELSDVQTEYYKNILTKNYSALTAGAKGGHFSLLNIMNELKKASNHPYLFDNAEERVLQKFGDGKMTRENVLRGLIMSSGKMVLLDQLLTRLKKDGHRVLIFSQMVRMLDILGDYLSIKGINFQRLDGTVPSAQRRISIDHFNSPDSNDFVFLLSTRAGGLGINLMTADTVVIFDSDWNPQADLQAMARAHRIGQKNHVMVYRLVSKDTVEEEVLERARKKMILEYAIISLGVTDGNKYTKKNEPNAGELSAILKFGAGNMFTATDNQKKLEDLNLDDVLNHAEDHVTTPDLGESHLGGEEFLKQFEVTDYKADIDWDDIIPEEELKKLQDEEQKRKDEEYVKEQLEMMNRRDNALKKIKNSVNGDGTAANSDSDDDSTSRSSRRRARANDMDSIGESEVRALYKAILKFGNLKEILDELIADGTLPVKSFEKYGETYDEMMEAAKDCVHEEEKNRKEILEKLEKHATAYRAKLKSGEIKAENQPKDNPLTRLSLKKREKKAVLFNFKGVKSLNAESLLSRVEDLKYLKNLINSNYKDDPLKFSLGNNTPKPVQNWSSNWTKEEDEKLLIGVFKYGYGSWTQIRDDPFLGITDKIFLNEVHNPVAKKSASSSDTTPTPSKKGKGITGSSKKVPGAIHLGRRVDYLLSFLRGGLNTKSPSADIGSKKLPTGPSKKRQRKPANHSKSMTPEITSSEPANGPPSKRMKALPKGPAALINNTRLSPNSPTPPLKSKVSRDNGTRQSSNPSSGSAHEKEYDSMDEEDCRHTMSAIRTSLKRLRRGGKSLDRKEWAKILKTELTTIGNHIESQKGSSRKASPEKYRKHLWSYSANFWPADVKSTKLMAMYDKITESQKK

Sequence of Protein translocase subunit SecA (Escherichia coli (strain K12)) (P10408 whole entry): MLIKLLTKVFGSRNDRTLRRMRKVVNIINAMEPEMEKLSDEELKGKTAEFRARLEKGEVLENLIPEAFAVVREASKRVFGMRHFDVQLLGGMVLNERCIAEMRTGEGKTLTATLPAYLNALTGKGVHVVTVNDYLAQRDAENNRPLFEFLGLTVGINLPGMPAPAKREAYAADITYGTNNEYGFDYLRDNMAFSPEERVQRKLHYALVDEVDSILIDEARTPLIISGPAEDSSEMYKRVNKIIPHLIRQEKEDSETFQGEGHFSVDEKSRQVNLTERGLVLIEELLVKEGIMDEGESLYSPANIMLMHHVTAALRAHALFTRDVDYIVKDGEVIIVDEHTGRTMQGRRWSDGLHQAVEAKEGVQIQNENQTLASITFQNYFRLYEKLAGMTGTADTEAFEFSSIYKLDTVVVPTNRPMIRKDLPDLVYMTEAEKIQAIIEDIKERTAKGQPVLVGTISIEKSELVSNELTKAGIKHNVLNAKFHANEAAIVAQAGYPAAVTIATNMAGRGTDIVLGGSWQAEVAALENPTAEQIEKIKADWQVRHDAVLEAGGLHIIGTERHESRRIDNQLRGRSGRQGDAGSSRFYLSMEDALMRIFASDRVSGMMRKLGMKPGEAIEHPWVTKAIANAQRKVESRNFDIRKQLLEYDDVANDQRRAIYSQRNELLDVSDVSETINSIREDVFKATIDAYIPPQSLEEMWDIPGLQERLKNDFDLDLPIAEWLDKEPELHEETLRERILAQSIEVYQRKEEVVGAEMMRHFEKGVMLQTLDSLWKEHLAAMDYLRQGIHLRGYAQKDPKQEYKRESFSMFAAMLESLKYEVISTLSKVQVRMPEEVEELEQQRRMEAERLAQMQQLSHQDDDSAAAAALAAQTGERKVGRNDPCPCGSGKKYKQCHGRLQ

Row | SMILES | Percent Effect [1] [%] | Percent Effect [2] [%] | Percent Effect [3] [%] | Percent Effect [4] [%] | Percent Effect (Trypanosoma cruzi) [%] | Percent Effect [5] [%] | Percent Effect [6] [%] | Percent Effect (Homo sapiens) [%] | Percent Effect [7] [%] | Percent Effect [8] [%] | Percent Effect [9] [%]
1 | Cc1nc(CCNC(=O)N2CCC(Cc3cnn(C)c3)C2)cs1 (centres undefined) | -5.52 | 2.63 | 9.75 | 4.12 | -0.682 | 116 | 19.9 | -10.1 | 2.13 | 5.2 | -2.02
2 | CC(C)C(=O)NCCNc1nccc(-c2cc(C(=O)O)ccn2)n1 | -4.2 | 19.2 | -3.6 | 15 | 2.74 | 6.82 | 13.1 | 2.74 | 9.68 | 20 | -5.35
3 | Cc1ccsc1CNC(=O)NC1CCCc2c1cnn2CCO (centres undefined) | -6.41 | 2.67 | 2.26 | 2.19 | -1.27 | -3.12 | 13.4 | -12.2 | 6.01 | 18.5 | -4.15
4 | COc1c(CNCCNC(=O)c2ccc(C)cc2)c(C)nn1C | -5.75 | 13.5 | -5.83 | 19.1 | 6.96 | -2.4 | 5.57 | -9.3 | 7.92 | 28.1 | -7.35
5 | Cc1ccc(C(NC(=O)CC2CCN(C(C)C)CC2)C(=O)O)cc1 (centres undefined) | -4.94 | 2.7 | -0.654 | -0.948 | 1.74 | 0.476 | 1.55 | 0.454 | 2.65 | 9.76 | 0.336
6 | Cc1ccc(-c2nc(CN3CCOC(c4ccccc4)C3)cs2)o1 (centres undefined) | 0.984 | -24.3 | -0.197 | 6.73 | 2.7 | 3.81 | 12.6 | -17.4 | 3.7 | 0 | 17.1
7 | O=c1cc2c(nn1CN1CCN(c3ccccc3)CC1)CCC2 | -2.18 | 12 | -4.49 | 2.85 | 0 | -1.23 | 15 | 11.5 | 6.35 | 15.4 | -9.54
8 | O=C(NCC1CCN(Cc2ccsc2)CC1)NC1CC1 | 1.05 | 7.79 | 2.27 | -0.902 | -5.62 | 14.8 | 17.2 | 10.3 | 2.12 | 6.41 | -5.17
9 | CCn1cnnc1CNC(=O)c1ccc(Cl)cc1F | -2.15 | 16.5 | -1.73 | 3.58 | 0.103 | -6.24 | 16.6 | 5.91 | 9.38 | 17.7 | -13.8
